Compound activity deposited in PubChem by National Center for Advancing Translational Sciences (NCATS).
WRN helicase inh: qHTS for Inhibitors of WRN Helicase. WRN helicase unwinding, fluorescent forked duplex, kinetic. 0.46% of 360,000 active. AID 651768, 2012. Potency, µM (titrated, usually from 114 µM), actives largely listed as inhibitors. Bifunctional 3'-5' exonuclease/ATP-dependent helicase WRN (Homo sapiens), Q14191; note: nearly all actives have a fitted effect of over 55% in size
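Primary qHTS, 1536-well format. 20 nM WRN + compound, 15 min RT; start with 100 nM forked fluorophore/quencher duplex, 2 mM ATP (final); kinetic read ex 525/em 598 nm.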
POLH inh: qHTS for Inhibitors of Polymerase Eta | DNA polymerase eta (Homo sapiens), Q9Y253 | recombinant Pol eta, fluorescent DNA replication assay | Potency, µM (titrated, usually from 114 µM), actives largely listed as inhibitors | 1.2% of 390,000 active | AID 588591, 2011
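Fluorescent replication assay: 50 nM final substrate added after a 15 min room-temperature compound preincubation with 10 nM enzyme. Signal taken at 0 min and again at 10 min.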
POLB inh: qHTS Assay for Inhibitors of DNA Polymerase Beta; 1.3% of 340,000 active; Potency, µM (doses to about 114 µM), actives largely listed as inhibitors; Pol beta primer extension/strand displacement, fluorescence kinetic; P06746
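Pol beta (10 nM) and compounds were preincubated 15 min at room temperature, then 50 nM substrate (final) started primer extension/strand displacement. Reads were taken at 0 and 10 min; concentration-response data were fitted to a four-parameter Hill equation.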
PI5P4K alpha inh: qHTS for Inhibitors of phosphatidylinositol 5-phosphate 4-kinase (PI5P4K) | PI5P4Kalpha enzyme, ADP-Glo luminescence, 60 min; stronger effect = lower value | AID 652105, 2013 | max response, % | Phosphatidylinositol 5-phosphate 4-kinase type-2 alpha (Homo sapiens), P48426 | 1.2% of 330,000 active; active = max response of -50% or lower; inconclusive = between -30% and -50%; inactive = -30% or higher; note: value at the top dose of about 77 µM
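ADP-Glo luminescence end-point after a 60 min room-temperature kinase reaction. PI5P4Kalpha and substrate in HEPES pH 7.4 buffer with EGTA, 0.1% CHAPS and 5% DMSO; ATP at 5 microM final.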
Pol kappa inh: qHTS for Inhibitors of Polymerase Kappa; DNA polymerase kappa (Homo sapiens), Q9UBT6; AID 588579, 2011; purified Pol kappa, fluorescent DNA synthesis assay, 10 min; Potency, µM (series often up to 107 µM), usual class: inhibitors; 0.53% of 400,000 active
Target sequence (Q9UBT6 whole entry, looked up): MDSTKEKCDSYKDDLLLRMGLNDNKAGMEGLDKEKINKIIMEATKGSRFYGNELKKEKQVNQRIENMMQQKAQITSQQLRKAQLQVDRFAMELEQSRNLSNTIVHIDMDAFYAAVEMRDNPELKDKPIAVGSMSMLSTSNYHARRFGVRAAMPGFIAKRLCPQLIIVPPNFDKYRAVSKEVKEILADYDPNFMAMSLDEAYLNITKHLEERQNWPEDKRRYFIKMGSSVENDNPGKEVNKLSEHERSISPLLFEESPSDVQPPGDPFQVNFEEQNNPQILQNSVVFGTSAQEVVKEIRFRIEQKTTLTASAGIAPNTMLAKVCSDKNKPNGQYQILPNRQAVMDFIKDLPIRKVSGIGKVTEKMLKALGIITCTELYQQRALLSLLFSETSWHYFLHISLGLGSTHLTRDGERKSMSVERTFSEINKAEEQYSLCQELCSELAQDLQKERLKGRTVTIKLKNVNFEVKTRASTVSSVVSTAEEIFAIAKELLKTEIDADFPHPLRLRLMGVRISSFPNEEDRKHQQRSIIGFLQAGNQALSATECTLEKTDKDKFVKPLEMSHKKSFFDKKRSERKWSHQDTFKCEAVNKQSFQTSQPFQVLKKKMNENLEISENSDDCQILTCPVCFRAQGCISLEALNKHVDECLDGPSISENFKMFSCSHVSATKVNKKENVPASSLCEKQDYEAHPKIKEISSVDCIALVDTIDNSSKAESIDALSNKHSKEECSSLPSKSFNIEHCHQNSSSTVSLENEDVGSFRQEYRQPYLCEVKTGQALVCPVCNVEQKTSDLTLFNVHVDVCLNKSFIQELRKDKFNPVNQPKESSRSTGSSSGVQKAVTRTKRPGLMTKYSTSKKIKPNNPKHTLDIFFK
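10 nM Pol kappa preincubated 15 min at room temperature with compounds, then reaction started with substrate at 50 nM final. Fluorescence read kinetically at 0 and 10 min; buffer-only wells served as negative control.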
POLI inh: qHTS for Inhibitors of Polymerase Iota; 1% of 390,000 active; Potency, µM (series often up to 115 µM), hits mostly inhibitors; DNA polymerase iota (Homo sapiens), Q9UNA4; Pol iota fluorescent replication assay, 10 min
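Fluorescent replication assay read twice, at 0 min and 10 min after adding 50 nM (final) substrate. Enzyme (10 nM) and compounds were first incubated 15 min at room temperature; enzyme-free buffer wells were negative controls.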
Numbers stand for hits; – = inactive; ? = inconclusive; · = no result shown; ! = repeats disagree; [ ] = dose if it differs, or a comment. Rows were chosen to be rich in hits. Some 2.8% of all compounds tested hit in one or more screens of this group. Unless noted, calls come from the whole dose curve; as a rule, active = well fitted curve in the direction sought with a large enough effect; inconclusive = small, poorly fitted or top-dose-only effect, or another doubt; inactive = no such curve, though single readings can be large; an effect the other way counts as inactive or inconclusive.

SMILES	WRN helicase inh	POLH inh	POLB inh	PI5P4K alpha inh	Pol kappa inh	POLI inh
CCOc1ccc(S(=O)(=O)Nc2ccc(C(=O)N/N=C/c3c(C)nn(-c4ccccc4)c3N3CCCC3)cc2)cc1	–	–	–	-74	–	–
CC1Cc2cc(/C(O)=C3/C(=O)C(=O)N(CCN4CCOCC4)C3c3ccc([N+](=O)[O-])cc3)ccc2O1 (stereo unspecified)	–	–	–	–	–	–
COc1cc(NC(=O)CSc2nnc3c(n2)[nH]c2ccc(S(=O)(=O)NC(C)C)cc23)cc(OC)c1OC	–[11.6 µM]	18µM	?	?	?	45µM
O=C1c2cccc3c(O)ccc(c23)C(=O)N1Cc1ccccc1	–	?	–	-63	–	?
Cc1cc2c(n1-c1ccc(C(=O)O)cc1)CCCCC2	·	·	2.51µM	·	·	·
COCCN1C(=O)/C(=C/c2ccc(N3CCCC3)cc2C)SC1=S	79.4µM	–	–	–	–	?
O=C(O)c1cccc(NS(=O)(=O)c2ccc3c(c2)C(=O)c2ccccc2C3=O)c1	–	–	?	–	–	–
O=C(Nc1ccc(S(=O)(=O)N2CCOCC2)cc1)c1ccc(Cl)cc1Cl	–	–	–	–	–	–
O=[N+]([O-])c1cccc2cn[nH]c12	–	–	–	–	–	–
C[C@@H]1CN([C@@H](C)CO)C(=O)CCCn2nncc2CO[C@@H]1CN(C)S(=O)(=O)c1ccc(Oc2ccccc2)cc1	–	–	·	–	·	·
O=C(C1CC12CCCC2)N1CCC(CO)(Cc2ccccc2Cl)CC1 (stereo unspecified)	–	–	–	–	–	–
CC(=O)Nc1cccc(NC(=O)CSc2ccc(-c3sc(-c4ccccc4)nc3C)nn2)c1	·	–	5.6µM	·	?	?
c1nc(SSc2ncc3n[nH]nc3n2)nc2n[nH]nc12	·	·	·	·	–	?
CN1C(=O)c2ccccc2Sc2ccc(NC(=O)Cc3c(F)cccc3Cl)cc21	·	–	20µM	·	–	?
Oc1c(Br)cc(/C=N/n2c(-c3ccccc3)n[nH]c2=S)c(Br)c1O	·	·	0.251µM	·	·	·
O=C(CSCc1ccccc1Br)NNC(=S)NCc1ccco1	–	–	–	–	–	–
COc1ccccc1CCn1c(=O)c(-c2cccs2)nc2cncnc21	·	·	·	·	–	·
Cc1nc2ccn(Cc3ccco3)c(=O)c2cc1C(=O)NCc1ccc(Cl)cc1	·	–	–	·	–	–
Cc1ccc(Nc2nnc(SCC(=O)c3ccc(O)cc3O)s2)cc1	–	–	?	-55.7	–	?
Cc1ccc2c(CC(=O)Nc3sccc3C(N)=O)coc2c1	–	?	–	–	–	79.4µM
O=C(O)C1(C(=O)O)CCC1.[NH2-].[NH2-].[Pt+2]	·	·	·	·	8.9µM	·
CC(C)(C)c1ccc(C(=O)NCCC(=O)Nc2ccc3c(c2)OCCO3)cc1	–	–	·	–	–	–
CCn1c(C)nc2cc(C(=O)N/N=C/c3cccc(OC)c3O)ccc21	–	–	?	–	?	–
C=C(CC)C(=O)c1ccc(OCC(=O)O)c(Cl)c1Cl	?	79.4µM	–	–	–	10µM
CNc1n[nH]c(=S)s1	?	–	–	-57	–	?
SMILES	WRN helicase inh	POLH inh	POLB inh	PI5P4K alpha inh	Pol kappa inh	POLI inh
COc1ccc(-c2cc(=O)c3c(O)cc(O[C@H]4OC(COC5OC(C)C(O)C(O)[C@H]5O)C(O)C(O)C4O)cc3o2)cc1O (stereo partly specified)	·	·	·	·	20µM	·
COC(=O)c1ccc([C@H]2Nc3ccc(S(=O)(=O)Nc4ccc(C)cc4)cc3[C@H]3C=CC[C@H]32)cc1	·	?	?	·	–	?
C=CCNC(=O)CN1CCC(O)(c2ccc(F)cc2)CC1	–	–	–	·	–	100µM
COC(=O)c1ccccc1NC(=O)CSCC(=O)Nc1ccc(F)cc1	–	–	–	·	–	–
COc1ccccc1/C=c1\sc2nc(-c3ccccc3OC)nn2c1=O	–	–	–	–	–	–
O=C(N/N=C/c1coc2ccccc2c1=O)c1cc(O)cc(O)c1	–	–	–	-54	–	–
Cc1ccc2nc(Cn3cc(C(F)(F)F)ccc3=O)cc(=O)n2c1	–	–	–	–	–	–
O=C(NCCc1ccc(Cl)cc1)C1COc2ccccc2O1 (stereo unspecified)	–[11.6 µM]	–	–	–	–	50µM
Cc1c(N=Nc2ccc(O)cc2)c(=O)n(-c2ccccc2)n1C	–	–	–	–	–	–
CC(=O)NN1C(=O)/C(=C\c2ccc(O)cc2)SC1=S	–	–	–	–	–	?
COc1cc2c(cc1OC)[C@@H]1C(=O)c3ccc4c(c3O[C@@H]1CO2)C=CC(C)(C)O4	·	·	·	·	–[19.4 µM]	·
Clc1ccc(-c2nnc3sc(-c4ccc(Br)o4)nn23)cc1	–	?	–	–	–	89.1µM
COc1cc(/C=c2\s/c(=C\C(=O)C(C)(C)C)[nH]c2=O)cc(OC)c1OC	–	–	–	–	–	–
CCOc1ccc(-c2cc(C)n3nc(C(=O)Nc4cc(Cl)ccc4O)cc3n2)cc1	·	?	7.08µM	·	–	79.4µM
CCc1nnc(NS(=O)(=O)c2ccc(Nc3ccc([N+](=O)[O-])c4nonc34)cc2)s1	?	?	–	-57	–	–
CCCn1c(CCC(=O)Nc2cc(C(=O)OC)cc(C(=O)OC)c2)nc2cccnc21	·	–	–	·	–	–
CNS(=O)(=O)c1ccc2nc(NC(=O)/C=C/c3ccco3)sc2c1	–	–	?	?	?	50.1µM
O=C(Nc1ccc2nc(-c3cccs3)[nH]c2c1)c1cccs1	–	?	–	–	–	?
O=C1CCCc2[nH]c(=O)c(-c3nc(-c4cccc([N+](=O)[O-])c4)cs3)cc21	·	–	–	·	–	–
Cc1cccc(C(=O)Nc2ccccc2SCC2CSc3nc4ccccc4c(=O)n32)c1 (stereo unspecified)	–	–	–	–	–	–
CCC(=O)N/N=C/c1ccc(-c2ccc([N+](=O)[O-])cc2)o1	–	–	?	–	–	–
COCCOC(=O)C1=C(C)NC2(O)c3ccccc3C(=O)C12O (stereo unspecified)	–	–	–	–	–	31.6µM
CC1(C)C(/C=C/C=C/C=C/C=C2\N(CCCCS(=O)(=O)O)c3ccc4ccccc4c3C2(C)C)=[N+](CCCCS(=O)(=O)[O-])c2ccc3ccccc3c21	45µM	7.1µM	·	-90	22µM	13µM
O=C(O)COc1c(-c2ccco2)oc2ccccc2c1=O	–	–	40µM	–	–	?
Cc1cc(N2C(=O)C(O)=C(C(=O)c3cc4ccccc4o3)C2c2cccc(Cl)c2)no1 (stereo unspecified)	–	–	–	-81	–	–
